Data as given in ChEMBL document CHEMBL1157539, “Thousands of chemical starting points for antimalarial lead identification” (Nature, 2010).

Experiments:
Format in all cases: functional
Plasmodium falciparum [1] = experiment: GSK_TCMDC: Inhibition of Plasmodium falciparum 3D7 in whole red blood cells, using parasite LDH activity as an index of growth. Test compounds present at 2uM
Plasmodium falciparum [2] = experiment: GSK_TCMDC: Inhibition of Plasmodium falciparum Dd2 in whole red blood cells, using parasite LDH activity as an index of growth. Test compounds present at 2uM
HepG2 = experiment: GSK_TCMDC: Percent inhibition of human HepG2 cell line. Test compounds present at 10uM.

| Structure (SMILES) | Inhibition (Plasmodium falciparum [1]) | Inhibition (Plasmodium falciparum [2]) | Inhibition (HepG2) |
| --- | --- | --- | --- |
| COc1ccc(C=NNc2ccnc3cc(F)c(C)cc23)c2ccccc12 | 100% | 85% | 0% |
| COc1ccc(CCN(C)CCCOc2ccc(NC(=O)c3cccc4c(=O)c5ccccc5[nH]c34)cc2)cc1OC | 94% | 45% | 80% |
| Cc1cc(N[C@@H](Cc2ccccc2)C(=O)NCc2cccs2)nc(NCCc2ccccc2)n1.O=C(O)C(F)(F)F | 92% | 61% | 6% |
| Cc1cc(OCCN2CCCCC2)ccc1NC(=O)c1cccc2c(=O)n(Cc3ccc(Cl)cc3)cnc12 | 88% | 56% | 100% |
| Br.Nc1ccc(-c2csc(Nc3ccncc3)n2)cc1 | 95% | 50% | 12% |
